# The sample as a whole holds a higher share of hits than the screen did.
# Pf Dd2 inh – qHTS Primary assay for Inhibitors of Plasmodium falciparum Dd2 growth in vitro. 4.3% of 120,000 active. P. falciparum Dd2 growth, SYBR Green, 72 h. AID 1347417, 2020. Potency, µM (top dose mostly 28.9 µM), without a hit: top-dose activity, negative = inhibition, usual class: inhibitors; active = well fitted inhibition curve with a large enough effect;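 also: plate controls were DMSO vehicle for no effect and reference drug for full effect; nearly all actives have a fitted effect of over 65% in size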
#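 Readout: SYBR Green fluorescence, 485 nm excitation, 535 nm emission, after ~16 h lysis at 37C. Before that, Dd2-infected red cells (2.5% hematocrit) grew 72 h with compound, 29 uM top final concentration.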
# * marks the source's active call; other numbers are inactive results; i = inactive; [ ] = another dose, or the depositor's remark. Potency is read from the fitted curve at half-maximal effect.
SMILES,Pf Dd2 inh
Cc1noc(C)c1[S+](=O)([O-])N1CCC(N2Cc3cccn3C2=O)CC1,2.2%
Cc1ccc(CNC(=O)N2CC[C@H]3C(=O)NCCCCCCN(Cc4ccncc4)[C@@H]3C2)cc1,i
COc1ccc(NC(=O)N(C)Cc2cccc(C(F)(F)F)c2)cc1,-12.1%[44.1 µM]
O=C(Nc1ccc(-c2nnc3n2CCCC3)cc1)c1cc(C2CC2)[nH]n1,i
COC[C@@H]1CN(c2ncccn2)C[C@H]1C(=O)NCc1c(C)n[nH]c1C,-2.1%
CN[C@@H](CO)C(=O)N1CCC(c2cc(Cc3ccccc3)[nH]n2)CC1,-14.7%
Cc1ccc2c(C(=O)NCCN3CCCCC3)cc(NC(=O)C(C)C)cc2n1,-16.3%
CC(=O)Nc1ccc(C)cc1S(=O)(=O)NCCn1c(C)cnc1C1CCC1,-11.2%
OC1(c2csc(CN3CCN(c4ccccn4)CC3)n2)CCNCC1,2.0%[44.1 µM]
CCCCNc1oc(-c2ccc(COc3ccccc3C)o2)nc1C#N,11.2µM*
CN1CC(=O)N(c2ccc(Cl)cc2)Cc2c(NCc3ccc(F)cc3)ncnc21,7.94µM*
CCN1c2cc(C(=O)Nc3cccc(C)c3)ccc2C(=O)N2CCCCC21 (stereo not drawn),i
CC1=C[C@@H](CNC(=O)C2CCC2)[C@H](C(C)C)C[C@H]1Cc1nc2ccc(F)cc2[nH]1,11.2µM*
CCc1ccccc1C(=O)N[C@@H]1c2ccccc2C2(CCNCC2)[C@H]1OC,-12.4%
CSCCC(NS(=O)(=O)c1ccc2c(c1)oc(=O)n2C)C(=O)N1CCN(c2cc(C)ccc2C)CC1 (stereo not drawn),-20.9%
Cc1noc(-c2cccc(OC3CN(C(=O)NC(C)C)C3)c2)n1,23.9%[5.79 µM]
CC(C)[C@H]1CN(Cc2ccccc2C#N)C[C@@H]1NC(=O)C1CCOCC1,-2.7%
CCOc1ccc(C(=O)N(Cc2cc(OC)c(OC)c(OC)c2)c2ccccn2)cc1,19.8%
Cc1c(F)cccc1NC(=O)N1CCCC(c2noc(COc3ccccc3)n2)C1 (stereo not drawn),-86.4%
COc1ccc(N2CCN(C(=O)CCCCn3c(=O)[nH]c4ccsc4c3=O)CC2)cc1,i
CN1CCN(c2nc3c(s2)CN(C(=O)c2ccncc2)CC3)CC1,-11.6%
Cn1cc(CN2C[C@@H]3OCC(=O)N[C@@H]3C2)c2ccccc21,i
COc1cc([C@@H]2C[C@H](NC(C)=O)C[C@H](Cc3ccccc3)O2)cc(OC)c1O,-29.7%
CN(Cc1ccccc1)Cc1ccccc1OCC(O)CN1CCCCC1 (stereo not drawn),0.794µM*
Cc1ccc(C)c(NC(=O)N2C[C@@H](F)C[C@H]2C(=O)N2CCc3ccccc3C2)c1,19.3%
SMILES,Pf Dd2 inh
CC1=C[C@@H](CNC(=O)c2cnccn2)[C@H](C(C)C)C[C@H]1Cc1nc2ccc(C)cc2[nH]1,-6.4%[44.1 µM]
CCOC(=O)c1cccc(NC(=O)C2CCCN(c3nnc(C)c4c(C)n(-c5ccccc5)nc34)C2)c1 (stereo not drawn),i
Cc1cccc(C)c1-c1nnc2ccc(C(=O)NC3CC3)cn12,23.4%
CN(C)[C@@H]1CN(Cc2cccn2C)CC[C@@H]1CNC(=O)C1CC1,-14.1%
Cc1cc2c(-c3ccccc3F)nc(-c3c(C)noc3C)cc2[nH]1,i
CCC(=O)N1Cc2ccccc2CC2(CCCN(CC3CCNCC3)C2)C1 (stereo not drawn),-2.1%
COc1ccc(-n2nc(C(=O)NCCc3ccc(OC)c(OC)c3)c3c4ccccc4n(C)c3c2=O)cc1,3.16µM*
CCOCCOC1CCN(C(=O)c2ccnn2C)CC1,4.0%
COc1ccccc1CC(=O)NC1CCN(c2cc(C(F)(F)F)ncn2)CC1,34.4%
COCCC(=O)N1CCC2(CC1)NCCc1c2[nH]c2ccccc12,-18.7%
Cc1nn(-c2cccc(Br)c2)c(C)c1[C@@H]1C=C[C@@H](NC(=O)CC(C)(C)CC(=O)O)C1,8.91µM*
Cc1nc(C2CC(O)C2)cc(N(C)Cc2nccn2Cc2ccccc2)n1 (stereo not drawn),-5.4%
CN(C)C1CCN(C(=O)C2(N(C)CCc3ccccc3)Cc3ccccc3C2)C1 (stereo not drawn),5.01µM*
CCCNC(=O)N1CCC(c2noc(COc3ccc(F)cc3)n2)C1 (stereo not drawn),-28.6%
O=C(c1ccccc1)N1CCN(C(=O)c2nnn3c2COC(c2ccccc2)C3)CC1 (stereo not drawn),i
Clc1ccc(-c2ccc(CNCCSc3nnnn3-c3ccccc3)o2)cc1,41.2%
COc1cc(OC)cc(N2C(=O)[C@@H]3C[C@@H](NC(=O)c4ccncc4)CCN3C2=O)c1,-9.3%[44.1 µM]
COc1ccc(-c2noc(CCC(=O)Nc3ccc(C(F)(F)F)cc3)n2)cc1,-16.0%
NC(=O)[C@H](Cc1cccs1)NC(=O)[C@@H]1C[C@@H](NS(=O)(=O)c2cccs2)CCN1C(=O)COCC(=O)O,6.3%
O=C(NC1CCCN(c2cc(-c3ccccc3)[nH]n2)C1)c1cccc(Br)c1 (stereo not drawn),-8.6%
CCN(Cc1ccccc1)S(=O)(=O)c1cc(Br)cc2c1N(C(=O)C1CC1)CC2,7.94µM*
COc1ccc(C)cc1NC(=O)N1CCN(C)C2(CCC(=O)N(C)CC2)C1 (stereo not drawn),-12.9%
Cc1cc(C)c(CNC(=O)c2cc(-c3ccccc3)cc3c2OCCN3C)c(=O)[nH]1,-3.1%[44.1 µM]
O=C1NC(=NC2CCCC2)C2(CCN(Cc3ccccc3)C2)N1c1cccnc1 (stereo not drawn),-3.1%
CCN1c2cc(C(=O)N3CCN(c4ccccn4)CC3)ccc2C(=O)N2CCCCC21 (stereo not drawn),i
SMILES,Pf Dd2 inh
Cc1cc(C)cc(NC(=O)Nc2ccccc2OCc2cc(=O)n3ccccc3n2)c1,-10.5%
COC(=O)c1ccc2nc(C[C@@H]3C[C@@H](C(C)C)[C@H](CNC(=O)CC4(CC(=O)O)CCCC4)C=C3C)[nH]c2c1,i
O=C(CN1CCCCCC1)N1CC(Oc2ccccc2-c2nc(C3CC3)no2)C1,11.2µM*
CCOc1ccc(CCNC(=O)C2CCCN(c3nnc(C)c4c(C)n(-c5ccccc5)nc34)C2)cc1 (stereo not drawn),7.94µM*
CCN(c1ccc(OC)cc1)S(=O)(=O)c1c(C(=O)N2CCCCCC2)c(C)n(C)c1C,-14.2%
CNCc1ccccc1-c1ccccc1,11.2µM*
COCC1CN(C(=O)CN2CCCC2=O)CC12CCNCC2 (stereo not drawn),5.3%
O=C1NC(=NC2CCCC2)C2(CCCN(Cc3ccccc3)C2)N1c1cccnc1 (stereo not drawn),-12.9%
CC1=C[C@@H](CNC(=O)Cn2cnnn2)[C@H](C(C)C)C[C@H]1Cc1nc2ccc(C)cc2[nH]1,i
Cn1c(SCc2cc(=O)c3cc(Cl)ccc3[nH]2)nnc1-c1ccccc1,8.3%
COc1ccccc1C(=O)Nc1ccc2ncnc(N3CCCCC3)c2c1,i
O=C(Nc1ccc(C(=O)N2CCN(c3ccccc3F)CC2)cc1)c1nsc2ccccc12,-7.6%
COc1ccc(-n2c(/C=C\c3ccccc3F)nc3ccccc3c2=O)cc1OC,i
Cc1cccn2c(=O)c(/C=C(\C#N)c3nc4ccccc4[nH]3)c(Oc3ccc(C(C)(C)C)cc3)nc12,24.3%
Cc1nn(C)cc1CN1CCc2n[nH]c(=O)n2CC1,-4.3%
CC1=C[C@@H](CNC2CCN(C)CC2)[C@H](C(C)C)C[C@H]1Cc1nc2ccc(F)cc2[nH]1,-21.8%[44.1 µM]
CCc1ccc(CN2CCC(C(=O)Nc3ccc(Oc4cccnc4)cc3)CC2)o1,11.2µM*
O=C(Cc1ccccc1)N1CCc2c(nc(-c3ccccc3)[nH]c2=O)C1,i

# Assay outcomes deposited in PubChem BioAssay by National Center for Advancing Translational Sciences (NCATS).
